For this assay, the system named is A549. Nature of the assay: relative viability (normalised to negative control = 1, bortezomib = 0) (fraction); higher = less cytotoxic. The note with it: inflammatory serum-free RHB-A with cytokines + LPS, 5 d + 24 h CellTiter-Blue. A general note: The colour change of resazurin is a common sign of viable cells or microbes.
The mark [1] stands for this setting: compound 30 nM, GSK126 pretreatment: 5 uM GSK126.
The mark [2] stands for this setting: compound 30 nM, GSK126 pretreatment: none (vehicle).
The mark [3] stands for this setting: compound 300 nM, GSK126 pretreatment: 5 uM GSK126.
The mark [4] stands for this setting: compound 300 nM, GSK126 pretreatment: none (vehicle).

Experimental findings from the supplement of paper PMC6279402 are described below.

Counter-ions that a name gives are not always drawn. ± gives the standard deviation of the averaged measurements.

Regarding `O=C1NC(=O)/C(=C/c2ccc3nccc(-c4ccncc4)c3c2)S1`, the relative viability reads like this: under setting [1], 0.83 ± 0.1; under setting [2], 0.85 ± 0.088; under setting [3], 0.747 ± 0.067; under setting [4], 0.72 ± 0.029.

Take `CC1(COc2ccc3c(c2)ncn3-c2ccc3cccc(N4CCC(N)CC4)c3n2)COC1`: the relative viability is, setting by setting: under setting [1], 0.986 ± 0.081; under setting [2], 0.966 ± 0.12; under setting [3], 1.3 ± 0.087; under setting [4], 1.34 ± 0.12.

Take `CC[C@]1(O)C[C@H]2CN(CCc3c([nH]c4ccccc34)[C@@](C(=O)OC)(c3cc4c(cc3OC)N(C=O)[C@H]3[C@@](O)(C(=O)OC)[C@H](OC(C)=O)[C@]5(CC)C=CCN6CC[C@]43[C@@H]65)C2)C1` [Vincristine sulfate]: the relative viability is 0.453 ± 0.072 under setting [1], 0.289 ± 0.031 under setting [2], 0.388 ± 0.035 under setting [3] and 0.303 ± 0.014 under setting [4].

Take `CCOc1cc2ncc(C#N)c(Nc3ccc(F)c(Cl)c3)c2cc1NC(=O)/C=C/CN(C)C` [Pelitinib]: the relative viability runs as follows: under setting [1], 0.562 ± 0.038; under setting [2], 0.504 ± 0.012; under setting [3], 0.0719 ± 0.015; under setting [4], 0.0851 ± 0.02.

With `O=C(O)C(=O)O.[NH-][C@@H]1CCCC[C@H]1[NH-].[Pt+2]` [Oxaliplatin], the relative viability under setting [1] amounted to 0.792 ± 0.077, the relative viability under setting [2] came to 0.782 ± 0.1, the relative viability under setting [3] was found to be 0.79 ± 0.088 and the relative viability under setting [4] was found to be 0.796 ± 0.037.

For the compound `Cn1cc(-c2ccc3nnc(Sc4ccc5ncccc5c4)n3n2)cn1`, the relative viability under setting [1] is 0.807 ± 0.056, the relative viability under setting [2] was determined as 0.846 ± 0.079, the relative viability under setting [3] was 0.859 ± 0.033 and the relative viability under setting [4] is 0.903 ± 0.02.

For the compound `Cc1ccc(NC(=O)c2cccc(N(C)C)c2)cc1NC(=O)c1ccc(O)cc1`, the relative viability reads like this: under setting [1], 0.965 ± 0.086; under setting [2], 1.02 ± 0.11; under setting [3], 1.19 ± 0.13; under setting [4], 1.15 ± 0.042.

Turning to `O=C(NOCC(O)CO)c1cc(Br)c(F)c(F)c1Nc1ccc(I)cc1F` (stereo not drawn), the relative viability was found to be 0.407 ± 0.025 under setting [1], 0.492 ± 0.087 under setting [2], 0.193 ± 0.019 under setting [3] and 0.276 ± 0.0045 under setting [4].

Consider `CNC(=O)c1cc(COc2nnc(Nc3ccc(Cl)cc3)c3ccoc23)ccn1` [Telatinib (BAY 57-9352)], for which the relative viability runs as follows: under setting [1], 0.896 ± 0.11; under setting [2], 0.887 ± 0.073; under setting [3], 0.967 ± 0.13; under setting [4], 0.91 ± 0.13.

`O=c1cc(-c2cccc3c2Sc2ccccc2S3)oc(N2CCOCC2)c1`: the relative viability under setting [1] amounted to 0.781 ± 0.04, the relative viability under setting [2] worked out at 0.845 ± 0.035, the relative viability under setting [3] amounted to 0.833 ± 0.044 and the relative viability under setting [4] came out at 0.875 ± 0.069.

Turning to `COc1ccc(-c2ccc3c(N4CCOC[C@@H]4C)nc(N4CCOC[C@@H]4C)nc3n2)cc1CO`, the relative viability stood at 0.392 ± 0.011 under setting [1], 0.396 ± 0.016 under setting [2], 0.191 ± 0.054 under setting [3] and 0.197 ± 0.015 under setting [4].

In the case of `O=C1c2ccccc2-c2n[nH]c3cccc1c23`, the relative viability reads like this: under setting [1], 0.785 ± 0.1; under setting [2], 0.796 ± 0.078; under setting [3], 0.801 ± 0.075; under setting [4], 0.894 ± 0.15.
